Test systems include NCI-H23 lung; NCI-H322M lung; HOP-62 NSCLC; NCI-H460 lung; HOP-92 NSCLC; NCI-H522 lung; A549/ATCC NSCLC; 786-0 renal; COLO 205 colon; DU-145 prostate; K-562 leukemia; MALME-3M melanoma; MDA-MB-231 breast; RXF 393 renal; SF-268 CNS; SF-295 CNS; SF-539 CNS; UACC-257 melanoma; M14 melanoma.
Holding throughout (experiment): NCI-60 one-dose screen, 48 h (100 = growth as untreated, 0 = no growth, -100 = all killed)
Holding throughout (conditions): 10 µM unless noted

Molecules are shown by their SMILES. This is part of a sample that, as a whole, favours compounds with a hit. Of some 83,000 tested, about 20% had one in any assay.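 In brief: 96-well plates, 48 h treatment, single concentration, percent growth endpoint.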 Unmarked numbers belong to inactive results. Active and inactive are the calls of the source. Rule for the calls: active = growth percent below 10; inactive = the rest.

`Nc1n[nH]c2cccc(C#Cc3cccc(NC(=O)c4cc(N5CCOCC5)cc(C(F)(F)F)c4)c3)c12`: the growth in the assay on NCI-H23 lung is 45%; in the assay with NCI-H322M lung it was 55.2%; in the assay on HOP-62 NSCLC, 48.2%; in the assay with NCI-H460 lung, 47.3%; with HOP-92 NSCLC, 34.1%; in the assay on NCI-H522 lung, 53.2%. Besides, the growth in the assay with A549/ATCC NSCLC was 69.5%; in the assay on 786-0 renal it was 57.7%; with COLO 205 colon, 18.2%; with DU-145 prostate, 64.6%; with K-562 leukemia, 4.32% (active); with MALME-3M melanoma, -18.1% (active). Moreover, the growth is 30% in the assay with MDA-MB-231 breast; 38.7% in the assay with RXF 393 renal; 55.8% in the assay with SF-268 CNS; 69.1% in the assay with SF-295 CNS; 24.6% in the assay on SF-539 CNS; 45.1% in the assay with UACC-257 melanoma. Besides, in the assay with M14 melanoma, the growth was 19.2%.

In the case of `O=C(NC[C@H](O)CN1CCc2ccccc2C1)c1cc(NC2COC2)ncn1`, the growth was 99.7% in the assay on NCI-H23 lung; 93.6% with NCI-H322M lung; 92.8% in the assay with HOP-62 NSCLC; 97.8% with NCI-H460 lung; 112% in the assay on HOP-92 NSCLC; 92% with NCI-H522 lung. The growth is 93.4% in the assay with A549/ATCC NSCLC; 92% in the assay on 786-0 renal; 103% in the assay with DU-145 prostate; 108% with K-562 leukemia; 93.3% with MALME-3M melanoma; 94.6% in the assay with MDA-MB-231 breast. Moreover, the growth in the assay on RXF 393 renal was 114%; in the assay on SF-268 CNS, 86%; with SF-295 CNS, 97.7%; in the assay on SF-539 CNS, 97.4%; in the assay on UACC-257 melanoma, 116%; with M14 melanoma it was 92.4%.

Consider `Nc1c(C(=O)Nc2cccc3ccccc23)sc2nc3c(cc12)CCCCCC3`, for which the growth is 47.8% with NCI-H23 lung; 48.1% with NCI-H322M lung; 38.8% with HOP-62 NSCLC; 11.2% with NCI-H460 lung; 52.9% with HOP-92 NSCLC; -37.1% (active) with NCI-H522 lung. For the same molecule, the growth with A549/ATCC NSCLC is 20.1%; with 786-0 renal, 26.4%; in the assay with COLO 205 colon, -2.61% (active); with DU-145 prostate it was 14.9%; with K-562 leukemia, 9.1% (active); with MALME-3M melanoma it was 75.9%. Further, the growth in the assay with MDA-MB-231 breast is 39.3%; with RXF 393 renal it was 21.8%; with SF-268 CNS it was 45.6%; with SF-295 CNS, 23.7%; with SF-539 CNS, -0.219% (active); in the assay on UACC-257 melanoma, 68.8%. For the same molecule, the growth in the assay on M14 melanoma is 3.04% (active).

For `c1ccc2nc(N3CCOCC3)c(N3CCCCC3)nc2c1`, the growth in the assay with NCI-H23 lung is 95.6%; in the assay with NCI-H322M lung, 95.9%; in the assay on HOP-62 NSCLC, 94.1%; in the assay with NCI-H460 lung, 105%; in the assay with HOP-92 NSCLC, 84.5%; in the assay on NCI-H522 lung, 85.3%. In addition, the growth is 96.9% in the assay with A549/ATCC NSCLC; 102% with 786-0 renal; 110% with COLO 205 colon; 111% in the assay with DU-145 prostate; 90.5% in the assay with K-562 leukemia; 92.1% with MALME-3M melanoma. In addition, the growth with MDA-MB-231 breast is 97%; in the assay with RXF 393 renal, 98%; in the assay with SF-268 CNS, 95.2%; in the assay with SF-295 CNS, 97.2%; in the assay on SF-539 CNS it was 99%; in the assay with UACC-257 melanoma, 103%. Further, the growth with M14 melanoma is 105%.

Turning to `COc1cc(-c2nn(-c3ccc(Br)cc3)cc2CO)ccc1O`, the growth was 95.2% in the assay on NCI-H23 lung; 93.8% in the assay on NCI-H322M lung; 95.4% in the assay on HOP-62 NSCLC; 101% in the assay with NCI-H460 lung; 90.8% in the assay with HOP-92 NSCLC; 72.1% in the assay with NCI-H522 lung. The growth in the assay on A549/ATCC NSCLC was 78.1%; with 786-0 renal, 95.6%; with COLO 205 colon, 119%; with DU-145 prostate, 93.6%; with K-562 leukemia, 74.2%; in the assay on MALME-3M melanoma it was 119%. Moreover, the growth is 68.9% with MDA-MB-231 breast; 116% with RXF 393 renal; 77.7% in the assay with SF-268 CNS; 98.6% in the assay with SF-295 CNS; 92% in the assay with SF-539 CNS; 90.7% in the assay with UACC-257 melanoma. In the assay with M14 melanoma, the growth was 102%.

As for `C#CCOC(=O)[C@]1(C)CCC[C@]2(C)[C@H]3C[C@H]4C(C(C)C)=C[C@]3(CC[C@H]21)[C@@H]1C(=O)CCC(=O)[C@@H]14`, the growth in the assay on NCI-H23 lung was 84.1%; in the assay with NCI-H322M lung, 102%; in the assay on HOP-62 NSCLC, 80.1%; with NCI-H460 lung, 90.9%; in the assay on HOP-92 NSCLC it was 54%; with NCI-H522 lung it was 63.7%. For the same molecule, the growth in the assay on A549/ATCC NSCLC was 76.9%; with 786-0 renal, 88.5%; in the assay on COLO 205 colon it was 105%; in the assay with DU-145 prostate, 102%; in the assay on K-562 leukemia it was 77.2%; in the assay on MALME-3M melanoma, 110%. Further, the growth in the assay on MDA-MB-231 breast is 74.6%; in the assay with RXF 393 renal, 86%; with SF-268 CNS, 99.2%; in the assay on SF-295 CNS, 83.7%; in the assay with SF-539 CNS, 84%; in the assay with UACC-257 melanoma, 92.3%. For the same molecule, the growth in the assay on M14 melanoma was 91.9%.

Turning to `CCOC(=O)/C=C1\SC(=Nc2ccc(C#N)cc2)N(CCN2C(=O)/C(=C/C(=O)OCC)SC2=Nc2ccc(C#N)cc2)C1=O`, the growth in the assay on NCI-H23 lung is 52%; with NCI-H322M lung, 86.6%; in the assay on HOP-62 NSCLC it was 51.3%; with NCI-H460 lung, 31.6%; with HOP-92 NSCLC it was 80.4%; with NCI-H522 lung, 36.4%. Further, the growth was 77.5% in the assay on A549/ATCC NSCLC; 48.5% in the assay on 786-0 renal; 18.6% in the assay on COLO 205 colon; 41.7% in the assay on DU-145 prostate; 7.43% (active) in the assay on K-562 leukemia; 98.6% in the assay with MALME-3M melanoma. In addition, the growth in the assay on MDA-MB-231 breast is 16.3%; with RXF 393 renal, 49.7%; in the assay with SF-268 CNS it was 29.7%; in the assay on SF-295 CNS, 76.8%; in the assay with SF-539 CNS, 41.6%; with UACC-257 melanoma, 77.3%. Besides, the growth in the assay on M14 melanoma was 52.3%.

The values above are taken from PubChem BioAssay (NCI).
